Source: PubChem BioAssay (NCATS)
“And” between values parts separate entries of the source, which are not always exact repeats. Identical values can stand only once. Records with an inconclusive call do not appear. Where a call stands in place of a potency, no number is given. Values without a mark were called inactive. The source made the active and inactive calls. Calls follow the shape of the dose curve; as a rule, active = well fitted curve in the direction sought with a large enough effect; inconclusive = small, poorly fitted or top-dose-only effect, or another doubt; inactive = no such curve, though single readings can be large; an effect the other way counts as inactive or inconclusive.

How the values were obtained:
[1] = Primary qHTS for inhibitors of nuclear receptor binding SET domain protein 2 (NSD2) in an isogenic RCH-ACV NSD2 p.E1099K mutant (9B) (AID 1645876); conditions: RCH-ACV NSD2 E1099K (9B) viability, CellTiter-Glo, 72 h; series mostly up to 44.9 µM; also: potency is read from the fitted curve at half-maximal effect
[2] = Primary qHTS for inhibitors of nuclear receptor binding SET domain protein 2 (NSD2) in an RCH-ACV wild type WT cells (2C) (AID 1645877); conditions: RCH-ACV (leukaemia line) NSD2 WT (2C) viability, CellTiter-Glo, 72 h; series mostly up to 44.9 µM
Also: nearly all actives have a fitted effect of over 70% in size.

Compound: CC1CCC(=O)CC(O)C(O)CC(=O)O1 (configuration not stated)
- Potency [1]: inactive

Compound: CN(C)C/C=C/C(=O)Nc1ccc(C(=O)Nc2cccc(Nc3ncc(Cl)c(-c4c[nH]c5ccccc45)n3)c2)cc1
- Potency [1]: 18.3 nM (active) and 52.5 nM (active)

Compound: CCCC(N[C@@H](C)C(=O)N1[C@H](C(=O)O)C[C@@H]2CCCC[C@@H]21)C(=O)OCC (some centres not stated)
- Potency [1]: inactive

Compound: C=C(C)C(C)C1OC23CC4(CO2)C(CCC2C5(C)CCC(OC6OCC(O)C(OC7OC(CO)C(O)C(OC8OCC(O)C(O)C8O)C7O)C6OC6OC(CO)C(O)C6O)C(C)(C)C5CCC24C)C3C(C)(O)C1OC(C)=O (configuration not stated)
- activity change, negative = viability loss [1]: -26.7% [at 9.23 µM]

Compound: CCOC(=O)Nc1nc2ccccc2[nH]1
- Potency [1]: inactive

Compound: C=C(C)C1CC2(CO)C(=CC1=O)CCC(O)C2C (configuration not stated)
- Potency [1]: inactive
- Potency [2]: inactive

Compound: C[C@H]1CN(C[C@H](Cc2ccccc2)C(=O)NCC(=O)O)CC[C@@]1(C)c1cccc(O)c1
- Potency [1]: inactive

Compound: O=C1Nc2ccc(O)cc2O[C@H]1O[C@@H]1O[C@H](CO)[C@@H](O)[C@H](O)[C@H]1O
- Potency [1]: inactive

Compound: CC(=C/C(=O)O)/C=C/[C@]1(O)[C@@]2(C)CO[C@]1(C)C[C@H](O[C@@H]1O[C@H](CO)[C@@H](O)[C@H](O)[C@H]1O)C2
- Potency [1]: inactive

Compound: C[C@@H]1O[C@@H](O[C@H]2[C@H](O[C@H]3[C@H](O[C@H]4CC[C@@]5(C)C(CC[C@]6(C)C5CC=C5[C@@H]7CC(C)(C(=O)O)C[C@@H](O)[C@]7(C)CC[C@]56C)[C@@]4(C)CO)O[C@H](C(=O)O)[C@@H](O)[C@@H]3O)O[C@H](CO)[C@H](O)[C@@H]2O)[C@H](O)[C@H](O)[C@H]1O (some centres not stated)
- activity change, negative = viability loss [1]: -4.48% [at 9.23 µM]

Compound: CCC(CCO[C@@H]1O[C@H](CO[C@H]2OC[C@](O)(CO)[C@H]2O)[C@@H](O)[C@H](O)[C@H]1O)C(C)(C)O (some centres not stated)
- Potency [1]: inactive
- Potency [2]: inactive

Compound: CC/C=C\C[C@H]1C(=O)C=C[C@@H]1CCCCCCCC(=O)O
- Potency [1]: inactive

Compound: O=C(O[C@H]1[C@@H]2C=CO[C@@H](O[C@@H]3O[C@H](CO)[C@@H](O)[C@H](O)[C@H]3O)[C@@H]2[C@@]2(CO)O[C@@H]12)c1ccc(O)cc1
- Potency [1]: inactive
- Potency [2]: inactive

Compound: C=C(C(=O)OC)C1CCC2(C)C(O[C@@H]3O[C@H](CO)[C@@H](O)[C@H](O)[C@H]3O)CC(=O)C(C)C2C1O (some centres not stated)
- Potency [1]: inactive
- Potency [2]: inactive

Compound: CC[C@H](/C=C/[C@@H](C)[C@H]1CC[C@H]2[C@@H]3CC=C4C[C@@H](O)CC[C@]4(C)[C@H]3CC[C@]12C)C(C)C
- outcome [1]: inactive [at 4.96 µM]
- outcome [2]: inactive [at 4.96 µM]

Compound: NC(=O)c1cccc(-c2cc(O)cc(OC(=O)NC3CCCCC3)c2)c1
- Potency [1]: inactive
- Potency [2]: inactive

Compound: Cc1onc(-c2ccccc2)c1C(=O)N[C@@H]1C(=O)N2[C@@H]1SC(C)(C)[C@@H]2C(=O)O
- Potency [1]: inactive
- Potency [2]: inactive

Compound: CC(=O)OC[C@@]12[C@@H](OC(C)=O)C[C@@H](C)[C@](C)([C@@H]3C[C@H]4C=CO[C@H]4O3)[C@H]1CCC[C@]21CO1
- Potency [1]: inactive
- Potency [2]: inactive

Compound: NS(=O)(=O)NCCNc1nonc1C(=Nc1ccc(F)c(Br)c1)NO
- Potency [1]: inactive
- Potency [2]: inactive

Compound: CC(C)[C@@H](C)/C=C/[C@@H](C)[C@H]1CC[C@H]2C3=CC=C4C[C@@H](O)CC[C@]4(C)[C@H]3CC[C@]12C
- Potency [1]: inactive
- Potency [2]: inactive

Compound: COc1ccc([C@H]2Cc3cccc(O)c3C(=O)O2)cc1
- Potency [1]: inactive
- Potency [2]: inactive

Compound: CC(C)CC(=O)OC[C@H]1O[C@@](COC(=O)CC(C)C)(O[C@H]2O[C@H](CO)[C@@H](O)[C@H](O)[C@H]2O)[C@@H](OC(=O)CC(C)C)[C@@H]1OC(=O)CC(C)C
- Potency [1]: inactive
- Potency [2]: inactive

Compound: CCc1cc2c(=O)c(-c3nc4ccccc4s3)coc2c(CN2CCCCC2)c1O
- Potency [1]: inactive
- Potency [2]: inactive

Compound: CC(O)C(O)/C=C/C=C/C(=O)O[C@@H]1C=C2COC(=O)[C@]2(O)[C@@]2(C)CCCC(C)(C)C12 (some centres not stated)
- Potency [1]: inactive
- Potency [2]: inactive

Compound: C[C@@H]1CC[C@H]2C(C)(C)[C@H](O)[C@H](O)C[C@]2(C)[C@@]12Cc1c(O)cc3c(c1O2)CNC3=O
- Potency [1]: inactive
- Potency [2]: inactive

Compound: CCC[C@@H]1C[C@@H](C(=O)N[C@@H]([C@H]2O[C@H](SC)[C@H](OP(=O)(O)O)[C@@H](O)[C@H]2O)[C@H](C)Cl)N(C)C1
- Potency [1]: inactive
- Potency [2]: inactive

Compound: CC1(C(=O)O)CCCC2(C)C1CCC13CC(CCC21)C1(CO)OC31 (configuration not stated)
- Potency [1]: inactive
- Potency [2]: inactive

Compound: COc1ccccc1[C@@H]1C2=C(CC(C)(C)CC2=O)Nc2n[nH]c(C(F)(F)F)c21
- Potency [1]: inactive
- Potency [2]: inactive

Compound: COc1ccc2c(c1)OC[C@]1(O)c3cc4c(cc3O[C@H]21)OCO4
- Potency [1]: inactive
- Potency [2]: inactive

Compound: COc1c2c(c(C)c3c1C(=O)OC3)OC1(C)CC(O)C3(O)C(C)(C)OC(=O)CCC3(C)C1C2 (configuration not stated)
- Potency [1]: inactive
- Potency [2]: inactive

Compound: C/C=C(/C)C(=O)O[C@H]1C=C(C)C[C@H](OC(=O)c2ccc(O)cc2)C2[C@](O)(C(C)C)CC[C@@]21C (some centres not stated)
- Potency [1]: inactive
- Potency [2]: inactive

Compound: O=c1ccn([C@@H]2O[C@H](CO)[C@@H](O)[C@H]2O)c(=O)[nH]1
- Potency [1]: inactive
- Potency [2]: inactive

Compound: O=C(O)CCc1cc2ccoc2cc1O[C@@H]1O[C@H](CO[C@@H]2OC[C@](O)(CO)[C@H]2O)[C@@H](O)[C@H](O)[C@H]1O
- Potency [1]: inactive
- Potency [2]: inactive

Compound: C=C1CCC2C(C)(CO[C@@H]3O[C@H](CO)[C@@H](O)[C@H](O)[C@H]3O)C(O)CCC2(C)C1C(=O)CC1=CCOC1=O (some centres not stated)
- Potency [1]: inactive
- Potency [2]: inactive

Compound: C=C1CC/C=C(/CO)C(=O)C[C@@H]2[C@@H]1CC2(C)C
- Potency [1]: inactive
- Potency [2]: inactive

Compound: COc1cc(C(=O)OC[C@H]2O[C@H](O[C@@]3(CO)O[C@@H](CO)[C@H](O)[C@H]3O)[C@H](O)[C@@H](O)[C@@H]2O)ccc1O
- Potency [1]: inactive
- Potency [2]: inactive

Compound: C[C@@H]1CC[C@]2(C(=O)O)CC[C@]3(C)C(=CCC4[C@]5(C)C(CC[C@]43C)C(C)(C)[C@@H](O)[C@H](O)[C@@H]5O)C2[C@]1(C)O (some centres not stated)
- Potency [1]: inactive
- Potency [2]: inactive

Compound: O=C(O)c1cc(O[C@@H]2O[C@H](CO[C@@H]3OC[C@@H](O)[C@H](O)[C@H]3O)[C@@H](O)[C@H](O)[C@H]2O)c2ccccc2c1O
- Potency [1]: inactive
- Potency [2]: inactive

Compound: CC1=CCC2C(C)(CO)CCCC2(C)C1CC12OC1C(O)C(CO)=CC2O (configuration not stated)
- Potency [1]: inactive
- Potency [2]: inactive

Compound: CO[C@@H]1COCC[C@@H]1N[C@@H]1CC[C@@](C(=O)N2CCc3ncc(C(F)(F)F)cc3C2)(C(C)C)C1
- Potency [1]: inactive
- Potency [2]: inactive

Compound: CN1C(=O)c2ccccc2-n2c(nc3ccccc3c2=O)[C@@]12O[C@H]2c1ccccc1
- Potency [1]: inactive
- Potency [2]: inactive

Compound: CO[C@H]1C=C2C(CC[C@H](O[C@@H]3O[C@H](CO)[C@@H](O)[C@@H](O)[C@H]3O)C2(C)C)[C@]2(C)CC[C@]3(C)C([C@H](C)C(O)C(C=C(C)C)O[C@@H]4O[C@H](CO)[C@@H](O)[C@@H](O)[C@H]4O)CC[C@@]3(C)C12 (some centres not stated)
- outcome [1]: inactive [at 9.23 µM]
- outcome [2]: inactive [at 9.23 µM]

Compound: C=C1C[C@]23C[C@H]1CC[C@H]2[C@@]12C=C[C@H](O)[C@@](C)(C(=O)O1)[C@H]2[C@@H]3C(=O)O
- Potency [1]: inactive
- Potency [2]: inactive

Compound: CO[C@@H](Cc1ccc(OCCc2nc(-c3ccccc3)oc2C)c2ccsc12)C(=O)O
- Potency [1]: inactive
- Potency [2]: inactive

Compound: C[C@H]1[C@H](C)CC[C@]2(C(=O)O)CC[C@]3(C(=O)O)C(=CCC4[C@@]5(C)CC[C@H](O[C@@H]6O[C@H](C)[C@@H](O)[C@H](O)[C@H]6O)C(C)(C)C5CC[C@]43C)[C@H]12 (some centres not stated)
- Potency [1]: inactive
- Potency [2]: inactive

Compound: CC(=O)OC[C@@]12[C@H](O)C[C@@H](C)[C@]3(C[C@@H](c4ccoc4)OC3=O)[C@H]1C[C@H](O)C[C@]21CO1
- Potency [1]: inactive
- Potency [2]: inactive

Compound: CC1CCC2C(C)(C)C(O)CCC2(C)C12Cc1c(O)cc3c(c1O2)CN=C3N (configuration not stated)
- Potency [1]: inactive
- Potency [2]: inactive

Compound: Cn1c(=O)c2nc(/C=C/c3cccc(Cl)c3)n(C)c2n(C)c1=O
- Potency [1]: inactive
- Potency [2]: inactive

Compound: CC(=O)OC[C@@]12[C@H](O)C[C@]3(C)C(=CCC4[C@@]5(C)CC[C@H](O[C@@H]6O[C@H](C(=O)O)[C@@H](O[C@@H]7O[C@H](CO)[C@@H](O)[C@H](O)[C@H]7O)[C@H](O)[C@H]6O[C@@H]6O[C@H](CO)[C@@H](O)[C@H](O)[C@H]6O)[C@](C)(CO)C5CC[C@]43C)[C@@H]1CC(C)(C)[C@@H](OC(C)=O)[C@@H]2O (some centres not stated)
- activity change, negative = viability loss [1]: 3.64% [at 9.23 µM]
- outcome [2]: inactive [at 9.23 µM]

Compound: CCc1c(CC(N)=O)c2cc(OCCCP(=O)(O)O)ccc2n1Cc1ccccc1
- Potency [1]: inactive
- Potency [2]: inactive

Compound: COC(=O)c1cc(CN2CCN(C(=N)N)CC2)cc(C(=O)N2CCN(C(=O)c3ccc(C(=N)N)cc3)CC2)c1
- Potency [1]: inactive
- Potency [2]: inactive

Compound: CC1NC(=O)C(Cc2c[nH]c3ccccc23)NC1=O (configuration not stated)
- Potency [1]: inactive
- Potency [2]: inactive

Compound: C[C@H]1[C@H](C)CC[C@]2(C(=O)O[C@@H]3O[C@H](CO)[C@@H](O)[C@H](O)[C@H]3O)CC[C@]3(C(=O)O)C(=CCC4[C@@]5(C)CC[C@H](O[C@@H]6O[C@H](CO)[C@@H](O)[C@H](O)[C@H]6O)C(C)(C)C5CC[C@]43C)[C@H]12 (some centres not stated)
- activity change, negative = viability loss [1]: -7.26% [at 9.23 µM]
- activity change, negative = cell killing [2]: -8.94% [at 9.23 µM]

Compound: CC(C#N)C(C)O[C@@H]1O[C@H](CO)[C@@H](O)[C@H](O)[C@H]1O (some centres not stated)
- Potency [1]: inactive
- Potency [2]: inactive

Compound: C[C@@H]1O[C@@H](OC[C@H]2O[C@@H](OCC3CCC4CC3C4(C)C)[C@H](O)[C@@H](O)[C@@H]2O)[C@H](O)[C@H](O)[C@H]1O (some centres not stated)
- Potency [1]: inactive
- Potency [2]: inactive

Compound: CC1(C)CC2C3=CCC4C5(C)CCC(OC6OC(CO)C(O)C(OC7OC(CO)C(O)C(OC8OC(CO)C(O)C(OC9OC(COC%10OC(CO)C(O)C(O)C%10O)C(O)C(O)C9O)C8O)C7O)C6O)C(C)(C)C5CCC4(C)C3(C)CCC2(C(=O)O)CC1O (configuration not stated)
- outcome [1]: inactive [at 9.23 µM]
- activity change, negative = cell killing [2]: 4.6% [at 9.23 µM]
